Screening results from PubChem BioAssay.
Only some compounds are listed: those with a hit (about 2.3% of all), similar ones and a draw of the others.
Mcl-1 Bim block – inhibitors of Bim-Mcl-1 interaction, human; Q07820; AID 1009; inhibition, % at 10 µM; hit rate 0.1% among 190,000; Bead-based flow cytometry, Bim peptide-Mcl-1 binding; in the data active means inhibition above about 40%;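 further: 0% = no compound tracer wells and 100% = peptide blocker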
Target sequence (Q07820 whole entry, looked up): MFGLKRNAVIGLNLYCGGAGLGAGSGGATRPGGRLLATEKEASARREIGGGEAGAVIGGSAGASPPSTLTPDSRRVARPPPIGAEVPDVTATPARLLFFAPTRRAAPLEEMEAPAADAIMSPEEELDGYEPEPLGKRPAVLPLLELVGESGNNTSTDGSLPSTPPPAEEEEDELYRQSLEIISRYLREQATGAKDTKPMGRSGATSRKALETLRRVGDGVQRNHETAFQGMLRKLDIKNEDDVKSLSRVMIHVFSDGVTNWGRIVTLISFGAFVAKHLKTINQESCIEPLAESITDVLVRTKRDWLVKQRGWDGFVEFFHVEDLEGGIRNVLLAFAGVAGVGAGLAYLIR
BCLXL inh – inhibitors of human Bcl-xL; Q07817; GST-Bcl-xL / FITC-Bim BH3 peptide fluorescence polarization; inhibition, % at 10.9 µM; hit rate 0.7% among 320,000;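 active means inhibition above the mean of all tested compounds plus 3 SD, cutoff set per campaign, cut at about 30% in these data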;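 further: 0% = DMSO wells and 100% = unlabeled Bim-BH3 peptide competitor; inhibitors lower millipolarization by displacing the labeled peptide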
Target sequence (Q07817 whole entry, looked up): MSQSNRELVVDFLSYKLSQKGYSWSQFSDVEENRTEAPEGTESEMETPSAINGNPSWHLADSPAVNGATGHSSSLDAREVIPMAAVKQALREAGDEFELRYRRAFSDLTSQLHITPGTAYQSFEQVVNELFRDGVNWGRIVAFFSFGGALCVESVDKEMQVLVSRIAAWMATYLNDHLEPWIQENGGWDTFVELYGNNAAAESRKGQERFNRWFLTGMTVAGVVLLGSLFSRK
GLD-1 TGE inh – GLD-1-TGE RNA interaction inhibition (C. elegans); Q17339; purified GLD-1 + fluorescein TGE RNA, fluorescence polarization; inhibition, % at 5.96 µM; hit rate 0.44% among 320,000; AID 2280;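 active means percent inhibition above a per-plate cutoff, the plate mean of test compounds plus 3 SD, cut at about 30% in these data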;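 further: 0% = DMSO wells with GLD-1 and probe and 100% = wells lacking GLD-1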
Mcl1 Noxa PPI – disrupts binding of human Mcl-1 to Noxa peptide; TR-FRET Mcl-1/Noxa peptide binding, 2 h; hit rate 1.5% among 220,000; AID 1022; inhibition, % at 21.7 µM; Q07820;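 active means compounds that cut the protein-peptide binding signal by more than 50% relative to plate controls in a single-dose test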;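 further: His-tagged Mcl-1 with rhodamine Noxa BH3 peptide and terbium anti-His antibody; 0% = Mcl-1 plus Noxa peptide wells and 100% = peptide-only wells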
MCL1-BIM inh – disrupts human MCL1 binding to BIM-BH3 peptide; Q07820; GST-MCL1 / FITC-Bim-BH3 fluorescence polarization; inhibition, % at 10.9 µM; hit rate 0.68% among 320,000; AID 2057;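 active means inhibition above the mean inhibition of all tested compounds plus 3 SD, set per campaign, cut at about 40% in these data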;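 further: 0% = DMSO wells and 100% = unlabeled Bim-BH3 peptide control; higher means more loss of mP so more displacement of Bim peptide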
Mcl1 Bid PPI – disrupts binding of human Mcl-1 to Bid peptide; Q07820; hit rate 0.97% among 220,000; TR-FRET Mcl-1/Bid-Dy647 peptide binding, 1536-well; inhibition, % at 21.7 µM;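 active means compounds that cut the binding signal by more than half at the single screening dose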;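 further: His-tagged Mcl-1 with europium anti-His antibody binding Bid BH3 peptide; 0% = Mcl-1 plus peptide wells and 100% = peptide-only wells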
Numbers without * were called inactive; · = no result given.

SMILES	Mcl-1 Bim block	BCLXL inh	GLD-1 TGE inh	Mcl1 Noxa PPI	MCL1-BIM inh	Mcl1 Bid PPI
O=C(O)/C=C/C(=O)Nc1ccc(N2CCOCC2)nc1N1CCOCC1	·	38.5*	28.8	35.6	31.4	-13.0
CCN(CC)Cc1cc(O)c(CN(CC)CC)cc1O	0.0	·	·	98.0*	·	-100.4
C[n+]1cccc(O)c1SCc1ccccc1	·	8.6	-2.2	·	2.9	·
O=C(O)CC(CC(=O)N1CCN(C(=O)c2ccco2)CC1)c1ccccc1 (stereo not drawn)	·	3.0	3.8	·	6.8	·
Cc1ccc([N+](=O)[O-])cc1N=Nc1c(C)[nH]n(C(N)=S)c1=O	·	4.5	0.3	·	6.6	·
CC(=O)N=Cc1c(C)c(C#N)c(=O)n(C)c1O	-1.0	21.5	4.9	27.6	15.2	-48.7
CC(=O)CC1(C)OC(N)=C(C#N)C1(C#N)C#N (stereo not drawn)	0.0	45.4*	56.8*	·	35.2	·
Cc1cccc(-c2n[nH]c(=S)n2/N=C/c2ccc(C)s2)c1	4.0	-25.0	5.0	69.0*	-16.4	-32.9
Cc1ccc(NC(=O)C2CCCN(S(=O)(=O)c3c(C)noc3C)C2)c(Br)c1 (stereo not drawn)	·	1.0	-8.9	·	-3.6	·
COc1ccc(N2CCN(C(=O)COC(=O)CNC(=O)c3cccc(OC(F)F)c3)CC2)cc1	·	1.4	8.2	·	1.2	·
CC12CCC(=O)N1C(C(=O)NNC(=O)c1ccc(Br)cc1)CS2 (stereo not drawn)	·	1.6	2.8	·	3.7	·
O=C(NCc1ccc(F)cc1)c1c2c(nc3ccccc13)CCC2	-2.0	-0.1	9.7	76.9*	16.7	-55.5
CCc1cc(Cn2nc(-c3ccccc3)cc2C(=O)NCC2CC2)on1	·	-2.0	10.4	·	1.7	·
CCC(SC1=Nc2ccccc2C2=NC(CC(C)C)C(=O)N12)C(=O)Nc1ccc2c(c1)OCO2 (stereo not drawn)	-3.0	10.2	5.0	62.1*	13.4	-34.5
COc1ccc(-c2nc(CS(=O)CC(=O)NCCCN3CCOCC3)c(C)o2)cc1OC (stereo not drawn)	·	3.4	-1.0	·	-3.3	·
Cc1ccc(C)c(NC(=O)Cn2nc(-c3ccccc3)nc2-c2ccccc2)c1	2.0	5.8	0.5	-12.6	7.2	56.0*
CC(C)=CCc1c(O)cc2oc3c(CC=C(C)C)c(O)c(O)c(CC=C(C)C)c3c(=O)c2c1O	·	2.3	10.0	60.1*	12.7	-50.9
CC(C)c1ccc(NS(=O)(=O)c2ccc(Cl)nc2)cc1	-2.0	6.3	-2.9	12.8	8.7	54.7*
CC1(c2ccccc2)CC(C)(C)N2C(=O)/C(=C3\SC(=S)NC3=O)c3cccc1c32 (stereo not drawn)	-9.0	10.2	-1.8	111.3*	25.2	92.9*
O=c1cc(CN2CCN(c3ccc(F)cc3)CC2)nc2sccn12	0.0	34.1*	24.4	-3.5	34.4	-16.0
Cc1nn(C)c(C)c1NC(=O)CSc1nc(Cc2ccccc2)nc2c1cnn2-c1ccccc1	·	1.9	-1.8	·	7.0	·
COC(=O)c1ccc(COc2ccc(/C=N/Nc3nc(C)cc(=O)[nH]3)cc2)cc1	·	-1.4	9.2	54.8*	0.1	15.1
O=C1c2cccc3cccc(c23)C(=O)N1/N=C/c1ccc(O)cc1O	-3.0	9.5	0.1	59.6*	2.5	28.1
COc1cccc(NC(=O)COC(=O)Cn2c(C)csc2=O)c1	·	-11.7	2.2	·	-10.9	·
Cc1ccc(-c2cc(C(=O)NN3CCOCC3)c3cc(Br)ccc3n2)o1	1.0	7.1	4.6	56.7*	10.5	0.6
SMILES	Mcl-1 Bim block	BCLXL inh	GLD-1 TGE inh	Mcl1 Noxa PPI	MCL1-BIM inh	Mcl1 Bid PPI
C=C(C)[C@H]1CC=C(C)C(=O)C1	·	6.3	-0.9	·	4.3	·
CCOC(=O)c1ccccc1Nc1cc(C)nc2nc(C)nn12	0.0	1.0	2.3	58.4*	1.0	-15.9
CN1C(=O)/C(=C/c2ccccc2OCc2cccc(F)c2)NC1=S	-3.0	-2.2	8.2	5.3	8.8	77.7*
Cc1ccc(Cl)cc1NC(=O)C1C2CCC(O2)C1C(=O)O (stereo not drawn)	·	10.6	8.8	·	19.0	·
COc1ccc2[nH]c3c(=O)n(CCCCC(=O)NCCC(C)C)c(=S)[nH]c3c2c1	-2.0	-0.4	0.0	19.9	9.4	-33.6
CCOCCSc1n[nH]c(=O)n1CCc1ccccc1	·	2.6	-6.2	·	-6.0	·
COc1ccc(N2C(=O)N[C@@H](Cc3ccccc3)C2=O)cc1OC	·	3.7	-2.5	·	5.8	·
CCN(CC)CCCN1C=C2C(=O)C(C)(OC(=O)CCC(=O)OC)C(=O)C(Br)=C2C=C1c1ccc(OC)cc1 (stereo not drawn)	·	30.5*	13.9	·	29.8	·
Cc1n[nH]c(C)c1S(=O)(=O)N1CCC(C(=O)Nc2cccc(F)c2)CC1	·	2.9	1.3	·	-1.8	·
CCc1nnc(NC(=O)COC(=O)c2cc(OC)cc(OC)c2)s1	·	·	-3.0	·	·	·
CC1(C)CC(=O)c2cnc3c(C#N)cnn3c2C1	1.0	6.4	9.1	17.6	-1.8	52.9*
CCOC(=O)N1CCC(Nc2c(NCCCN(CC)Cc3ccccc3)c(=O)c2=O)CC1	0.0	1.1	0.9	11.1	-5.1	-29.9
CCN(CC)Cc1cc2[nH]c3c4ccc(Cl)cc4ncc3c2cc1OC	·	·	·	62.7*	·	7.3
O=C(NCc1cccs1)Nc1cccs1	0.0	3.3	5.4	-0.3	12.1	-30.7
Cc1ccc(-c2cn3nc(-c4ccccc4)c(-c4ccccc4)nc3n2)cc1	·	14.9	34.2*	1.0	-1.5	-21.9
COc1ccccc1NC(=O)COc1ccc(/C=N/NC(=O)CSCc2cc(C)cc(C)c2)cc1	-5.0	-0.5	1.4	-39.5	1.7	57.3*
Cc1ccc(NC(=O)CN2C(=O)S/C(=C\c3cccn3-c3cccc(C(=O)O)c3)C2=O)c(C)c1	4.0	0.3	-4.4	92.6*	0.9	44.6
CSc1ccc(/C=N/Nc2cccc(C(=O)O)c2)cc1	-1.0	·	·	99.0*	·	18.6
N#Cc1c(NC(=O)c2cccc(S(=O)(=O)Nc3ccc(C(=O)O)cc3)c2)sc2c1CCCC2	·	15.1	-6.4	76.8*	19.3	1.4
CN(c1ccccc1)S(=O)(=O)c1ccc(Cl)nc1	0.0	5.8	-5.9	-10.5	0.0	-12.4
NC(N)=NS(=O)(=O)c1ccc(NC(=S)NC(=O)/C=C/c2ccco2)cc1	-1.0	12.9	-4.8	-61.7	17.7	0.5
Cc1ccc(S(=O)(=O)Nc2nc3ccccc3nc2Nc2cccc(S(=O)(=O)N3CCCC3)c2)cc1	0.0	36.6*	14.1	28.1	34.8	8.9
Cc1ccc(/C=C/C(=O)OCC(=O)c2ccc3c(c2)NC(=O)CO3)o1	·	·	1.8	·	·	·
Cc1ccccc1C(=O)Nc1ccnn1C1CCN(C2CCSCC2)CC1	·	35.7*	11.5	·	35.6	·
